Data taken from PubChem BioAssay AID1490 (National Center for Advancing Translational Sciences (NCATS), 2009).
About 11,000 (3.5%) of roughly 310,000 compounds were called active. Inconclusive results (about 4%) are left out. The list comes from a sample in which actives are over-represented; it also holds similar structures and randomly drawn compounds. A number with no mark means an inactive call. Calls come from the whole dose curve; as a rule, active = well fitted inhibition curve with a large enough effect; inconclusive = small, poorly fitted or top-dose-only effect, or another doubt; inactive = no such curve, though single readings can be large or run the other way.

Target: 4'-phosphopantetheinyl transferase ffp (Bacillus subtilis) (UniProt Q9F4F7)
Assay: qHTS Assay for Inhibitors of Bacillus subtilis Sfp phosphopantetheinyl transferase (PPTase);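 note: the enzyme is Sfp with the accession as filed and its product quenches rhodamine fluorescence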;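 for largest response in the series, negative = inhibition: 0% = enzyme reaction without inhibitor and -100% = no enzyme wells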
Conditions: Biochemical Sfp PPTase activity
Excerpt: Assay Submitter: Michael Burkart, University of California, San Diego
Screening Center PI: Austin, C.P.
Screening Center: NIH Chemical Genomics Center [NCGC]
The covalent attachment of a phosphopantetheinyl (4'-PP) arm to a variety of synthases and other proteins is a key posttranslational protein modification. The 4'-PP is installed on the proteins post-translationally from coenzyme A (CoA) on a conserved serine residue by action of phosphopantetheinyl transferase (PPTase) enzymes. Phosphopantetheinylation is essential for synthase activity, and removal of the PPTase gene precludes natural product synthesis in microorganisms, or in the case of fatty acid biosynthesis, renders the organism unviable. PPTase enzymes belong to a distinct structural superfamily. Within bacteria, these enzymes are grouped into two classes based upon primary structure, the AcpS-Type and Sfp-Type PPTases.
Sfp-type PPTases, corresponding to an activator of surfactin production in Bacillus subtilis, are responsible for modifying type I polyketide and nonribosomal peptide synthases of prokaryotes. Sfp-type PPTases are responsible for the activation of a variety of pathogen-associated virulence factors. Among these compounds are toxins such as mycolactone from Mycobacterium ulcerans, siderophores such as vibriobactin from Vibrio cholerae or mycobactin from Mycobacterium tuberculosis, as well as the mycolic acids which form the waxy cell wall of Mycobacteria. The biosyntheses of these natural products are considered attractive targets for drug design.
In search of small molecule Sfp-PPTase inhibitors, a fluorescence quenching assay was developed for detection of Bacillus subtilis Sfp-PPTase enzymatic activity in a miniaturized high-throughput format. The consensus ybbr acceptor peptide […] was N-terminally labeled with Black Hole Quencher-2 (BHQ-2) and used in combination with rhodamine-labeled coenzyme A as a co-substrate.
Inhibition of Sfp-PPTase was detected by recording the fluorescence intensity change over a 30-minute reaction period at a 525 nm excitation and 598 nm emission. Reagents were supplied by Michael Burkart and Timothy Foley, University of California at San Diego.
This BioAssay deposition is for validation of the developed Sfp-PPtase assay.
Assay Buffer: 50 mM Hepes-Na pH 7.6, 10 mM MgCl2, 0.01% Nonidet P-40, and 0.01% BSA.
3 uL of Sfp-PPTase enzyme (final concentration 15 nM) and 1 uL of substrate mixture (final concentration for rhodamine-CoA and BHQ-2-YbbR 5 uM and 12.5 uM, respectively) dispensed in columns 1, 2, 5 - 48. Columns 1 and 2 used to generate neutral control (uninhibited reaction)
Three uL of reagents, consisting of buffer (in columns 3 and 4 as negative control) and Sfp-PPTase (in columns 1, 2, 5 - 48) were dispensed into 1,536-well Greiner black solid bottom plate. Compounds (23 nL) were transferred via Kalypsys pintool equipped with 1,536-pin array. The plate was incubated for 15 min at room temperature, followed by the addition of 1 uL substrate to start the reaction. The plate was then centrifuged at 1000 rpm for 15 seconds, and the fluorescence intensity recorded on a ViewLux High-throughput CCD imager (Perkin-Elmer) using standard BODIPY optics (525 nm excitation and 598 nm emission). The plate was then incubated for 30 minutes, and a second read on the ViewLux was performed. The fluorescence intensity difference over the 30-minute period was used to calculate the respective reaction rate for each well.
Potency is the fitted concentration of half-maximal effect.

SMILES | largest response in the series, negative = inhibition | Potency
CCn1cc(C(=O)NCCCN2CCCCCC2)c(=O)c2cc(S(=O)(=O)N3CCc4ccccc4C3)ccc21 |  | 89.1 µM (active)
COc1ccc(OCc2n[nH]c(=S)n2N)cc1 | -87.4% | 
CC(C)NC(=O)c1ccc(Cl)cc1Cl | 26.8% | 
CCOc1ccc(N2C(=O)CC(N(O)c3ccccc3)C2=O)cc1 (stereo unspecified) | -14.7% | 
CCOCCOC(=O)C(C)Oc1ccc(Oc2ncc(C(F)(F)F)cc2Cl)cc1 (stereo unspecified) | -1.26% | 
CCn1c(SCc2cccc(C(=O)O)c2)nnc1-c1ccc(Cl)cc1 | 1.11% | 
CCOCc1nnc(NC(=O)CCC2CCCCC2)s1 | 18.1% | 
O/N=C(\C[n+]1ccccc1)c1ccc(Br)cc1 | -2.63% | 
COc1ccc(C2=NN(C(C)=O)C(c3ccccc3)C2)cc1 (stereo unspecified) | 9.33% | 
CSc1ccccc1OCc1cc(C(=O)N(C)CCc2c(C)n[nH]c2C)no1 | 0.222% | 
CCOC(=O)C(C)n1cnc2c(nnn2-c2cccc(OC)c2)c1=O (stereo unspecified) | 30.5% | 
Cc1nnc(SCC(N)=O)n1CC1CCCO1 (stereo unspecified) | 13.7% | 
CCC(NC(=O)c1ccccc1NC(=O)c1ccccc1)C(=O)NNC(=O)CSc1nc2ccccc2o1 (stereo unspecified) | -1.67% | 
O=C(Nn1cnnc1)c1ccc([N+](=O)[O-])cc1 | 13.2% | 
COc1ccc(Cl)cc1NC(=O)CCN1CCOCC1 | 13.9% | 
Cc1ccccc1/C=C\c1nc(O)c([N+](=O)[O-])c(=O)[nH]1 | 2.6% | 
Cc1cccc(COc2ccccc2/C=N/Nc2ccc([N+](=O)[O-])cc2)c1 | 24.5% | 
CC(=O)Nc1c2c(nn1-c1ccc(C)cc1C)CS(=O)C2 (stereo unspecified) | 9.45% | 
O=C(/C=C/c1ccc(Cl)cc1Cl)NCc1ccco1 | -1.31% | 
C/C=C(/C)C(=O)Nc1cccc(C2=NOC3(C2)C[C@@H](C(N)=O)N(C(=O)C2(C)CC2)C3)c1 (stereo partly specified) | -3.68% | 
O=C(O)C1CCN(c2ccc([N+](=O)[O-])cc2[N+](=O)[O-])CC1 | 13.6% | 

SMILES | largest response in the series, negative = inhibition | Potency
CSc1c(SCc2ccccc2)cnn(Cc2ccccc2)c1=O |  | 44.7 µM (active)
Cc1cc(C)c([N+](=O)[O-])cc1-c1ccc(/C=N/NC(=O)c2nonc2N)o1 | -8.88% | 
C/C(=N\Nc1nc2ccccc2[nH]1)c1cccs1 | -4.19% | 
N#CC1=C(N)Oc2n[nH]c(CSc3ccccc3)c2C12C(=O)Nc1ccccc12 (stereo unspecified) | 17.6% | 
CC(=O)c1cccc(NC(=O)C2CCN(C(=O)c3ccccc3Cl)CC2)c1 | -3.58% | 
Cc1cccc(OCC(=O)NCCNC(=O)c2cccnc2)c1 | 3.63% | 
C=CCn1c(CCNC(=O)c2cccs2)n[nH]c1=S |  | 7.94 µM (active)
S=c1[nH]c2ccccc2c2ccccc12 |  | 50.1 µM (active)
NS(=O)(=O)c1ccc(NC(=S)Nc2ccc(Br)c(Cl)c2)cc1 |  | 56.2 µM (active)
O=C(Cn1nnc(-c2ccccc2)n1)N/N=C/c1ccc(-c2ccc(Cl)cc2)o1 | 25.9% | 
Oc1ccc(-c2onc3ccc(Cl)cc23)cc1 |  | 22.4 µM (active)
Cc1ccccc1NC(=O)Cn1cc(C(=O)C2CC2)c2ccccc21 | 16.6% | 
Cc1nc(NC(=O)c2ccc3c(c2)OCCO3)ccc1Br | -0.776% | 
Cc1coc2c(O)cc3c(c12)OC1(N2CCCCC2)C(=O)NCCCC31 (stereo unspecified) |  | 28.2 µM (active)
Fc1ccc(-c2ccc(-c3nn4c(-c5ccco5)nnc4s3)o2)cc1 |  | 17.8 µM (active)
CCc1ccc(CN(C)C(=O)C2CCC(=O)N(Cc3cccc(OC)c3)C2)nc1 (stereo unspecified) | 14.7% | 
CCN1CCN(c2ccc(S(=O)(=O)N3CCCCC3)cc2NC(=O)Cc2c(Cl)cccc2Cl)CC1 | -8.91% | 
COc1ccc(C(=O)NC2CC(C)(C)NC(C)(C)C2)cc1OC | 0.887% | 
CC(C)(Oc1ccc(C2CC2(Cl)Cl)cc1)C(=O)O (stereo unspecified) | 18% | 
O=C(CN1C(=O)S/C(=C\c2ccccc2F)C1=O)NCCCn1ccnc1 | 16.3% | 
Cc1cccc(C(=O)OC(C)CN2CCCC2)c1 (stereo unspecified) | 6.65% | 

SMILES | largest response in the series, negative = inhibition | Potency
S=c1[nH]nc(-c2cccs2)n1/N=C/c1cn(-c2ccccc2)nc1-c1ccc(Cl)cc1 | -17.4% | 
COc1ccc(N2CCN(Cc3ccc(Br)s3)CC2)cc1 |  | 39.8 µM (active)
O=C(Nc1ccccc1N1CCN(C(=O)c2ccccc2)CC1)c1ccco1 | 14.1% | 
COc1ccc(OCc2nnc3n2N=C(c2ccccc2)C(CC(=O)O)S3)cc1 (stereo unspecified) |  | 4.47 µM (active)
O=C(CSc1nnc(-c2cccnc2)n1Cc1ccco1)c1ccc(Cl)c(Cl)c1 |  | 28.2 µM (active)
O=C(Nc1cccc([N+](=O)[O-])c1)Nc1ccc(Cl)cn1 | 13.8% | 
CC(=O)Nc1ccc(N2C(=O)CC(Sc3nccc(C)n3)C2=O)cc1 (stereo unspecified) | 11.7% | 
Cc1ccc(C2Nc3cccc4cccc(c34)N2)cc1 | -26.1% | 
COc1ccc(/C=C(/NC(=O)c2ccccc2)C(=O)Nc2cccc(C(=O)O)c2)cc1 | 2.19% | 
Cc1cc(C)cc(NC(=O)C2CCN(c3nc(C)cc(C)n3)CC2)c1 | 9.84% | 
CCOc1ccc2[nH]c(=O)c(C(c3nnnn3CCOC)N3CCOCC3)cc2c1 (stereo unspecified) | 17.1% | 
CN(C)c1nc(Nc2ccc(Cl)c(Cl)c2)nc(N(C)C)n1 | 3.3% | 
CCOC(=O)C1(Cc2cccc(OC)c2)CCN(C(C)COC)CC1 (stereo unspecified) | 2.4% | 
O=C(CSc1nnc(-c2cccs2)n1Cc1ccco1)c1ccc2c(c1)OCO2 |  | 56.2 µM (active)
O=C(Cc1ccccc1Cl)N1CCOCC1 | 17% | 
CCCCNc1nc(C)nc2c1nc(-c1ccccc1)n2CCCCN(CC)CC | 23.3% | 
COc1cccc(C2CC(c3cccs3)=NN2C(=O)CSC2=NCCS2)c1OC (stereo unspecified) | -16% | 
CCC(C)Sc1nc2c(cnn2-c2ccc(F)cc2)c(=O)[nH]1 (stereo unspecified) | -3.22% | 
O=C(c1ccccc1F)N(Cc1ccccc1)Cc1ccccc1 | 9.85% | 
